# Data taken from PubChem BioAssay.
# Assay: S6 kinase pathway phospho-S6 level changes – cell-based, A549, cytoblot, luminescence, serum-stimulated, primary screen (AID 1158);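 also: serum-stimulated A549 lung adenocarcinoma cells; signal is phosphorylated S6 detected by cytoblot immunostaining with HRP secondary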
# Settings: 5 h, higher = more signal
row,SMILES,z-score
1,CCOC(=O)C1=CC[C@@H](c2ccc(OC)cc2)N(S(=O)(=O)c2ccc(C)cc2)[C@H]1c1ccc(C)cc1,-0.752
2,CCOC(=O)C[C@H]1[C@H](OC(=O)Cc2ccc3c(c2)OCO3)[C@@H](NC(=O)c2ccc3ccccc3n2)c2cc(OCCCO)ccc2N1C(=O)Cc1ccc(OC)cc1,2.03
3,CC(C)(C)N1CC=CC23O[C@@H]4C=CCOC(=O)[C@@H]4[C@H]2C(=O)N(CCO)[C@@H]3C1=O (stereo partly drawn),-0.694
4,CCOC(=O)C1=CC[C@@H](c2ccc(OC)cc2)N(S(=O)(=O)c2ccc(C)cc2)[C@H]1CC,1.27
5,COc1ccc(NN2C(C(O)c3ccc(I)cc3)C=CC3C(=O)N(C4CCCCC4)C(=O)C32)cc1 (stereo not drawn),-0.569
6,C=CCOC(=O)[C@H]1[C@@H]2C(=O)O[C@@H](c3ccccc3)[C@@H](c3ccccc3)N2[C@@H](c2ccc(OCCOC(=O)[C@@H]3C[C@@H]4C(=O)N[C@@H](CCCC[N+](C)(C)C)C(=O)N4[C@@H]3c3ccc(O)cc3)cc2)[C@]12C(=O)Nc1ccc(I)cc12,-2.1
7,Cc1ccc(S[C@]2(C(=O)NCc3ccccc3)CC(=O)N(Cc3ccccc3C(F)(F)F)[C@@H]2c2ccc(CO)cc2)cc1,1.24
8,CC(C)=CCCC(C)=CC(O)C1C=CC2C(=O)NC(=O)C2N1Nc1ccccn1 (stereo not drawn),0.585
9,O=C1O[C@H](c2ccccc2)[C@H](c2ccccc2)N2[C@H]1[C@@H](C(=O)O)[C@]1(C(=O)Nc3ccc(C#CCCO)cc31)[C@H]2c1ccc(OCCO)cc1,0.112
10,C=CCN1C(=O)[C@@]2(O[C@@H](CCn3cc([C@H](O)c4ccccc4)nn3)[C@H]([Si](C)(C)c3ccc(OC)cc3)[C@H]2C)c2cc(N3C(=O)c4cccc5cccc3c45)ccc21,0.075
11,NC(=O)NCC#Cc1ccc2c(c1)[C@]1(C(=O)N2)[C@H](c2ccc(OCCO)cc2)N2[C@H](c3ccccc3)[C@H](c3ccccc3)OC(=O)[C@H]2[C@@H]1C(=O)O,1.61
12,CO[C@H]1O[C@H](CO)[C@@H](OC(=O)Nc2ccc3c(c2)OCO3)[C@H](OC(=O)Nc2ccccc2-c2ccccc2)[C@H]1OC(=O)Nc1ccccc1-c1ccccc1,-0.311
13,CC1CC/C=C\[C@H]2OC34C=CCN(c5ccc6ccccc6c5)C(=O)[C@H]3N(C(C)CO)C(=O)[C@@H]4C2C(=O)O1 (stereo partly drawn),-0.347
14,COC(=O)[C@@]1(Cc2ccc(OC)cc2)[C@H]2c3cc(C(=O)N4CCCC4)n(Cc4ccc(C(F)(F)F)nc4)c3C[C@H]2CN1C(=O)c1ccccc1,-0.249
15,Cc1ccc(C(C)CC(O)C2C=CC3C(=O)N(C)C(=O)C3N2Nc2ccccc2)o1 (stereo not drawn),-1.4
16,C=CC[C@@]1(C(=O)N(C)C)N=C(c2ccc(OCCCO)cc2)O[C@@H]1c1ccccc1CN=[N+]=[N-],-0.354
17,COC(=O)[C@@]1(Cc2ccccc2)[C@H]2c3cc(C(=O)N4CCCC4)n(Cc4ccc(OC)c(OC)c4)c3C[C@H]2CN1C(=O)c1ccccc1,-0.321
18,N#Cc1ccc(NN2C(C(O)C3CC=CCC3)C=CC3C(=O)N(c4ccccc4)C(=O)C32)cc1 (stereo not drawn),-0.723
19,C=C(C)[C@@H]1CC=C(C(O)C2C=CC3C(=O)N(c4ccccc4)C(=O)C3N2Nc2ccc([N+](=O)[O-])cc2)CC1 (stereo partly drawn),-0.456
20,COc1ccc([Si](C)(C)[C@H]2[C@H](CCO)O[C@@]3(C(=O)N(Cc4cccc(N(C=O)c5ccccc5)c4)c4ccccc43)[C@@H]2C)cc1,1.91
21,CCCCC(O)C1C=CC2C(=O)N(c3ccccc3)C(=O)C2N1Nc1ccc([N+](=O)[O-])cc1 (stereo not drawn),0.581
22,COc1ccc([Si](C)(C)[C@@H]2[C@@H](CC(=O)N3CCC[C@H]3CO)O[C@]3(C(=O)N(Cc4ccc(N5CCOC5=O)cc4)c4ccccc43)[C@H]2C)cc1,0.615
23,CC(C)NC(=O)[C@@H]1c2ccccc2C(=O)N(Cc2ccccc2C(F)(F)F)[C@H]1c1ccc(CO)cc1,-0.262
24,CCCCCC1=C2CNC(Cc3ccccc3)(C(=O)OC)C=C2C(C)C1=O (stereo not drawn),-0.275
25,CN(C)c1ccc(C(O)C2C=CC3C(=O)N(Cc4ccccc4)C(=O)C3N2n2cnnc2)cc1 (stereo not drawn),1.02
26,O=C(NCC(O)CO)[C@@]1(CCS(=O)(=O)c2ccccc2)N=C(c2ccc(OCCCO)cc2)O[C@H]1c1ccccc1 (stereo partly drawn),1.07
27,COCCCNC(=O)[C@@H]1c2ccccc2C(=O)N(Cc2ccc(OC(F)(F)F)cc2)[C@H]1c1ccc(CO)cc1,0.0296
28,Cc1ccc(F)cc1S(=O)(=O)N[C@H]1CCN(Cc2ccc(OC(C)C)cc2)C1,-0.227
